Common to all, as to parameters: scale not given: direction of the effect not stated beside the values
In assay [1] the target is Protein translocase subunit SecA (Escherichia coli (strain K12)) (UniProt P10408). The assay can be described thus: Assay to Identify E. coli SecA ATPase Inhibitors. The assay is classed as functional. To be noted: 30 µM.
For assay [2], the target named is T1, Ubiquitin-activating enzyme e1, putative (Leishmania donovani (strain BPK282A1)) (UniProt E9BSI1).
T1 sequence (whole entry): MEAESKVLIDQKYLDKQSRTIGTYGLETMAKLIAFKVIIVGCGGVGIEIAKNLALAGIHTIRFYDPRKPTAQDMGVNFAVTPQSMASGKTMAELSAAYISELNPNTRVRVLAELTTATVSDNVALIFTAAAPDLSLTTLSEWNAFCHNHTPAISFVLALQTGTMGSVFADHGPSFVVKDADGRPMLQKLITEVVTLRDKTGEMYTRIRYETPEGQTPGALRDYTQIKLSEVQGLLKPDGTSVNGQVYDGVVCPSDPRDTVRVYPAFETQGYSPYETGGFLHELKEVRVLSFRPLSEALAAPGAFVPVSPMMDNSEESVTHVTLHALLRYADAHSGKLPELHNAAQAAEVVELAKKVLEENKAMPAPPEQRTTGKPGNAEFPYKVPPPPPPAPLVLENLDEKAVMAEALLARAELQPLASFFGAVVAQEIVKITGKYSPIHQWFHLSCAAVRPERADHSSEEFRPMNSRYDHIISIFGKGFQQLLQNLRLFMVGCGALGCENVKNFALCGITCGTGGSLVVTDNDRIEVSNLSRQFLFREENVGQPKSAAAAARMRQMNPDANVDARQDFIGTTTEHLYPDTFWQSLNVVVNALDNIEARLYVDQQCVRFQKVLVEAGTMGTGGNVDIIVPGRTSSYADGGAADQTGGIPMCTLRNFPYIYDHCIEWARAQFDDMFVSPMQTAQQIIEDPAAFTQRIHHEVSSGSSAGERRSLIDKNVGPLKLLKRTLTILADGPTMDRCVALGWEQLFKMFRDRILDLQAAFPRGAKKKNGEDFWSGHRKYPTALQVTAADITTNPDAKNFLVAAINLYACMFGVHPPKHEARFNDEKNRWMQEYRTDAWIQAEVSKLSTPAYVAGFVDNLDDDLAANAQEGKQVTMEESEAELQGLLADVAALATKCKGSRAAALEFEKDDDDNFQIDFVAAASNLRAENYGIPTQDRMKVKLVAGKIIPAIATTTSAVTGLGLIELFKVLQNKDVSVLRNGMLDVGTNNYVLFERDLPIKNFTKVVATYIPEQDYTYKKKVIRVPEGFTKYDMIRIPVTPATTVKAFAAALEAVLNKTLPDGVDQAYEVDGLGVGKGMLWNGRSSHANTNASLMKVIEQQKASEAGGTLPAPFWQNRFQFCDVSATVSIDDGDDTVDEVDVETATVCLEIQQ
Nature of the assay: Leishmania donovani Ubiquitin Activating Enzyme (LdE1). Format: functional. To be noted: 30 µM.

The target in assay [3] is AMP-activated protein kinase, AMPK (Homo sapiens) (UniProt P54646+O43741+P54619+Q9UGJ0+Q9Y478+Q13131+Q9UGI9). Nature of the assay: AMP-dependent Kinase enzyme assay. An in vitro enzyme assay that detects ADP turnover that is directly proportional to AMPK activity. This uses naive AMPK that is activated during the assay with MK-8722. Format: functional. To be noted: 30 µM.

The target in assay [4] is Sialic acid-binding Ig-like lectin 9 (Homo sapiens) (UniProt Q9Y336). The assay can be described thus: Hs-Siglec9 ALPHAscreen SOP 20170721. Particulars: 10 µM.
Chain of Sialic acid-binding Ig-like lectin 9 (Homo sapiens) (Q9Y336 whole entry): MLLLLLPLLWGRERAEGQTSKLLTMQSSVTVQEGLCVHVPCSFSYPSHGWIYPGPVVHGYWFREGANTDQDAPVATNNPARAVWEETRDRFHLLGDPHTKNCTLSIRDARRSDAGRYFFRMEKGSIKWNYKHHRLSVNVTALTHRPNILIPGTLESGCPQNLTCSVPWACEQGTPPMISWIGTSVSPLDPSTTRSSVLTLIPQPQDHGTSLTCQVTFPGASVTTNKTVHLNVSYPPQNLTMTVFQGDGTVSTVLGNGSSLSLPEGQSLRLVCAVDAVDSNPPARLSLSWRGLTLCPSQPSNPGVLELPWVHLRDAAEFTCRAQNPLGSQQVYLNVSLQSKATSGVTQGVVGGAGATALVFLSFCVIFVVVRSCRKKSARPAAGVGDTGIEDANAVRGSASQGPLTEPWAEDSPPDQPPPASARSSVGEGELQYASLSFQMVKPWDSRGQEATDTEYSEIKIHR
The test system of a further assay is Trypanosoma cruzi. Nature of the assay: Trypanosoma cruzi phosphomannomutase and mannose-1-phosphate guanylyltransferase assay. The assay is classed as functional. To be noted: 10 µM.
Assay [5] deals with T2, Arginase-2, mitochondrial (Homo sapiens) (UniProt P78540).
T2 sequence (whole entry): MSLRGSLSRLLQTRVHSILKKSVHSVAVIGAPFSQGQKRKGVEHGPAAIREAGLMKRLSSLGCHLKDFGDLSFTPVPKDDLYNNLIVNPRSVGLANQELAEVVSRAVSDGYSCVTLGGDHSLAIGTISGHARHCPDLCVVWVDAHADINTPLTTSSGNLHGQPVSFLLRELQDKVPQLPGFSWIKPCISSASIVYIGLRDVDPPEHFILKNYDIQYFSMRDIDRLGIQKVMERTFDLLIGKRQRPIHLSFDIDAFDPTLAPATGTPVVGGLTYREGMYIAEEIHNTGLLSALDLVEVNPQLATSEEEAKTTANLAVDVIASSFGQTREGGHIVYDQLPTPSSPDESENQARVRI
Nature of the assay: in vitro enzyme assay to detect the production of urea directly proportional to the activity of Arginase II. Note: in the data most compounds retested in dose-response had high values. The assay is classed as functional. To be noted: 33.3 µM.

The target in assay [6] is T3, Proteasome subunit beta (Trypanosoma cruzi) (UniProt O96673).
T3 sequence (whole entry): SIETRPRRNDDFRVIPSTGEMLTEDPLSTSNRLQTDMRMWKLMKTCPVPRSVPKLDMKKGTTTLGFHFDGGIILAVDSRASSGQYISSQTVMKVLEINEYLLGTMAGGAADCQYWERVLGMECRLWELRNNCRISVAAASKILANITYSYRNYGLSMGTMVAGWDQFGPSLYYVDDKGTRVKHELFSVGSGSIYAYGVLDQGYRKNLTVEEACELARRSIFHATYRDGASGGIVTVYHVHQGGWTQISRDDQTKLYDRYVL
The assay can be described thus: Trypanosoma cruzi proteasome chymotrypsin-like activity (TcProtChymo) assay. Note: in the data most compounds retested in dose-response had high values. Format: functional. Particulars: 9.37 µM.

The species entered for the next assay is Homo sapiens. The assay can be described thus: To identify inhibition of the IFN signalling (Jak-Stat) pathway via expression of an eGFP reporter gene under the control of an IFN-stimulated response element (ISRE) containing MxA promoter. The assay is classed as functional. Particulars: 30 µM. Background: A reporter such as luciferase makes a cellular process visible.

Assay [7] has as its target T4, Tyrosyl-tRNA synthetase, putative (Trypanosoma cruzi (strain CL Brener)) (UniProt Q4DSP6).
T4 sequence (whole entry): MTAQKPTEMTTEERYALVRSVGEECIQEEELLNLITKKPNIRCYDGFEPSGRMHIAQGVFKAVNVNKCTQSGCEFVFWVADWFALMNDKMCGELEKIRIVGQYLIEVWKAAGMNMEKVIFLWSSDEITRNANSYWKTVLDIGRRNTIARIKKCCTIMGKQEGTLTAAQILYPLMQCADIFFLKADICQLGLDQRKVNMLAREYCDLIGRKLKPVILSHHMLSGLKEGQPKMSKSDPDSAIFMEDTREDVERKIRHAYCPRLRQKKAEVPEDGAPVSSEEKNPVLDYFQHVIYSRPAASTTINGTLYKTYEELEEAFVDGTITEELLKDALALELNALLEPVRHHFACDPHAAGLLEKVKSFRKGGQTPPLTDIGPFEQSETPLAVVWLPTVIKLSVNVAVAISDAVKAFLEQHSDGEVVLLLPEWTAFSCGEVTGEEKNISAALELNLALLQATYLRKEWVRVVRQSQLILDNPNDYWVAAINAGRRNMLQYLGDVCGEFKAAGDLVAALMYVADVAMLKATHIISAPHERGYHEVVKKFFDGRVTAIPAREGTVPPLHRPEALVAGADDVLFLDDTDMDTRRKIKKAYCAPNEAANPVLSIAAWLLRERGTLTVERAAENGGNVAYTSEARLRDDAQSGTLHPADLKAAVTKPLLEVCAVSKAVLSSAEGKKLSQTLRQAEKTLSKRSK
The assay can be described thus: Trypanosoma cruzi tyrosyl tRNA synthetase (TcYRS) _High Tyrosine SOP. Note: in the data most compounds retested in dose-response had high values. Format: functional. Particulars: 30 µM.

The target of assay [8] is T4, Tyrosyl-tRNA synthetase, putative (Trypanosoma cruzi (strain CL Brener)). The assay can be described thus: Trypanosoma cruzi tyrosyl tRNA synthetase (TcYRS) SOP. Format: functional. Particulars: 30 µM.
For assay [9], the target named is Chromo domain-containing protein 1 (Saccharomyces cerevisiae (strain ATCC 204508 / S288c) (Baker's yeast)) (UniProt P32657). The assay can be described thus: ScCHD-1 Enzyme Inhibition Assay. Note: in the data most compounds retested in dose-response had high values. Particulars: 30 µM. The assay is classed as functional.
Chain of Chromo domain-containing protein 1 (Saccharomyces cerevisiae (strain ATCC 204508 / S288c) (Baker's yeast)) (P32657 whole entry, the tested form may be a part): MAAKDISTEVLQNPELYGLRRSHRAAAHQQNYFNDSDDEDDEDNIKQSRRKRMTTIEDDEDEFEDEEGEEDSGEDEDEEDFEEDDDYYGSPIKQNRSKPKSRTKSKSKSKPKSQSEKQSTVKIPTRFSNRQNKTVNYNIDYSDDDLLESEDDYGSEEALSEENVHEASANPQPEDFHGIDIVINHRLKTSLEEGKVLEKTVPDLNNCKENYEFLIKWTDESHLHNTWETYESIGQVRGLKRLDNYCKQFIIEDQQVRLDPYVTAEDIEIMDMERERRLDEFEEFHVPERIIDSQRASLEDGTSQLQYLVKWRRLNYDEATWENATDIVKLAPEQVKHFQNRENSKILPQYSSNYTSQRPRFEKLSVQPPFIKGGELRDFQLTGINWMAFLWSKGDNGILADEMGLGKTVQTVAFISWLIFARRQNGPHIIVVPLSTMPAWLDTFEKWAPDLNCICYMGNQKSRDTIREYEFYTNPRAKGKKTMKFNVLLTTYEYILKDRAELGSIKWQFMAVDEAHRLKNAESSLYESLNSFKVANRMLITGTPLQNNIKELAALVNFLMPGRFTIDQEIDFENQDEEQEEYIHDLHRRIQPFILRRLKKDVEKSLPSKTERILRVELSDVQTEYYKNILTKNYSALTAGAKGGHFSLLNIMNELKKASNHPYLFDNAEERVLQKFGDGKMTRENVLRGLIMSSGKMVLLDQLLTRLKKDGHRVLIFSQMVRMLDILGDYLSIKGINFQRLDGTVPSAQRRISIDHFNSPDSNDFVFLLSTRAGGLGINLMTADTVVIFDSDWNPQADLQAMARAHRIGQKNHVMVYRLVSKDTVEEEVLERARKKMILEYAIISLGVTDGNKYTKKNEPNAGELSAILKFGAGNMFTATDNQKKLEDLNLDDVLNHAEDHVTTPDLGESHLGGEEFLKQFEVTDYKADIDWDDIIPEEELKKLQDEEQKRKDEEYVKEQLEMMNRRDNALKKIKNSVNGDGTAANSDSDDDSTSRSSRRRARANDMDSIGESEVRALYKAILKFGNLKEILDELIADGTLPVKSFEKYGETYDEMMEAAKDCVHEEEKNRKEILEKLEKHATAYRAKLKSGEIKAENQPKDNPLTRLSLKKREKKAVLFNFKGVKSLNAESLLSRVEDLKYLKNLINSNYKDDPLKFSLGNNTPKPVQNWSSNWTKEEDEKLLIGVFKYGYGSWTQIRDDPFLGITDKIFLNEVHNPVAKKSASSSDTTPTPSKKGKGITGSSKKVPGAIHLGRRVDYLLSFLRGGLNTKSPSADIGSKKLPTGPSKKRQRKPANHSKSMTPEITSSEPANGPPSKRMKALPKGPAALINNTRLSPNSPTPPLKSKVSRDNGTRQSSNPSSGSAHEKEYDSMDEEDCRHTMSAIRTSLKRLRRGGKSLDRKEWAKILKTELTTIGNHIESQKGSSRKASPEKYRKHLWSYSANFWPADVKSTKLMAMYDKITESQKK

For some of these results: Potency and affinity values are given separately.

The values that follow come from ChEMBL document CHEMBL3988442, “University of Dundee, Small-Polar-MMV Screening Library” (2021).

Chain of Protein translocase subunit SecA (Escherichia coli (strain K12)) (P10408 whole entry): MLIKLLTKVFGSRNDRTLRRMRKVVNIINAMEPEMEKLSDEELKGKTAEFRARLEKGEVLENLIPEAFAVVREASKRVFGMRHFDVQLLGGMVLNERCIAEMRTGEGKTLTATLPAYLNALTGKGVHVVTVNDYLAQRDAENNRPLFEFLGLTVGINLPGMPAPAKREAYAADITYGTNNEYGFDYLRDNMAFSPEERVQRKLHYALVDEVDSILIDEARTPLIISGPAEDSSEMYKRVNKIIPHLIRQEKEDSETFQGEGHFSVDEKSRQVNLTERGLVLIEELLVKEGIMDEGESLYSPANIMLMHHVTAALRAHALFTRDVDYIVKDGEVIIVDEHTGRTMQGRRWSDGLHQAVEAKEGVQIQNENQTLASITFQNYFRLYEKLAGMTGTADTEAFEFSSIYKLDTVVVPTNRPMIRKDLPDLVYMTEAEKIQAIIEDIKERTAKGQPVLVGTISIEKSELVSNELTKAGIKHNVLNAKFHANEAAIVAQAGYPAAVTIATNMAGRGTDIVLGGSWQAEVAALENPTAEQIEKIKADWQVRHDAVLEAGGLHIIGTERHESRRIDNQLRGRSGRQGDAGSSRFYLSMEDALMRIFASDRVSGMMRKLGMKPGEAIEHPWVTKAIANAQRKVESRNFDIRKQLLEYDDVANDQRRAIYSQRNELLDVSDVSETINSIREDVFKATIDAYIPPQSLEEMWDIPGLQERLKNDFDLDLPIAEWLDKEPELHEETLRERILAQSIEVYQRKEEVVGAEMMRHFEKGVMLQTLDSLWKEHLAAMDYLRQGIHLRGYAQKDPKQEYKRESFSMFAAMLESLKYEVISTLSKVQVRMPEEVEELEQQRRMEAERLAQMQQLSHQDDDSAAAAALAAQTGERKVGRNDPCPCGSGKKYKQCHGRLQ

Regarding `COc1ccc(F)cc1C(C)NC(=O)c1nnc(C)s1` (stereo unspecified), the Percent Effect in [1] is -4.77%; in assay [2], -2.7%; in [3], 0.954%; in assay [4], -9.5%; in the assay with Trypanosoma cruzi it was -2.05%; in assay [5], 0.248%. Moreover, the Percent Effect in assay [6] was -4.89%; in the assay listed under Homo sapiens it was -14.3%; in assay [7] it was -3.23%; in [8], -1.24%; in [9], 3.82%.

Consider `CN(C)CCN1C[C@@H]2CN(C(=O)c3ccsc3)C[C@@H]2C1=O`, for which the Percent Effect in assay [1] is -7.36%; in assay [2], 5.2%; in assay [3], 0.643%; in assay [4] it was 5.55%; in the assay with Trypanosoma cruzi it was -3.25%; in [5], 0%. Besides, the Percent Effect in assay [6] amounted to 5.66%; in the assay filed under Homo sapiens, 20.3%; in [7], 0%; in [8], 1.24%; in assay [9], 1.29%.

`CC(C)CN1C[C@H]2CCN(c3ncccn3)CC[C@H]2S1(=O)=O`: the Percent Effect in assay [1] was -1.59%; in [2], 20.8%; in assay [3] it was -1.01%; in assay [4], 12.2%; in the assay with Trypanosoma cruzi, 6.39%; in assay [5] it was -15.2%. Besides, the Percent Effect in [6] was 15%; in the assay filed under Homo sapiens, -0.732%; in [7] it was 6.45%; in [8] it was 13.6%; in assay [9], 118%.

Take `CC(C)(C(=O)NCC1CC1)c1ccccc1F`: the Percent Effect in assay [1] was -8.21%; in assay [2] it was 4.17%; in [3], -4.88%; in [4] it was 2.97%; in the assay on Trypanosoma cruzi it was -4.18%; in assay [5], 0.442%. Further, the Percent Effect in assay [6] is 15.6%; in the assay listed under Homo sapiens, -2.36%; in assay [7], 2.1%; in [8] it was 2.56%; in [9] it was -3.44%.

Turning to `COc1ncnc2c1CCN(c1cc(C(F)(F)F)ncn1)CC2`, the Percent Effect in assay [1] is -3.48%; in [2], 8%; in [3], 4.03%; in assay [4] it was -3.21%; in the assay with Trypanosoma cruzi it was -6.56%; in assay [5], -57.5%. The Percent Effect in [6] was 6.67%; in the assay listed under Homo sapiens, 20.9%; in [7] it was -1.04%; in assay [8], 7.5%; in [9], -7.82%.

For the molecule `c1ccc(N2CCOC3(CCCN(c4nncs4)C3)C2)nc1` (stereo unspecified), the Percent Effect in [1] was -3.17%; in [2] it was 7.79%; in [3], 3.64%; in assay [4], 2.14%; with Trypanosoma cruzi, -1.28%; in assay [5], 3.23%. Moreover, the Percent Effect in assay [6] is 14.4%; in the assay listed under Homo sapiens, -6.63%; in assay [7], 3.17%; in [8] it was 8.97%; in assay [9] it was -7.1%.

`O=C(c1ccc(Br)o1)N1CCN(Cc2ccc(OC(F)(F)F)cc2)CC1`: the Percent Effect was -1.82% in assay [1]; 5.48% in [2]; 27.2% in assay [3]; -16.1% in assay [4]; -1.96% with Trypanosoma cruzi; -0.455% in assay [5]. Also, the Percent Effect in assay [6] was 8.87%; in the assay filed under Homo sapiens, 37.2%; in assay [7], 2.15%; in assay [8] it was 7.5%; in assay [9], -3.29%.

Consider `CC(=O)N1CCN(C(=O)C2SCCc3sccc32)CC1` (stereo unspecified), for which the Percent Effect in [1] is -7.67%; in assay [2], 0%; in [3], -1.92%; in [4], 7.24%; with Trypanosoma cruzi it was -2.15%; in [5], -0.833%. Further, the Percent Effect in [6] was 2.11%; in the assay listed under Homo sapiens it was 6.62%; in assay [7] it was 3.96%; in assay [8], -1.22%; in assay [9], 0.658%.

As to `CCC(CC)c1cc(CNC(=O)N2CCOCC2CC)on1` (stereo unspecified), the Percent Effect is -3.39% in [1]; 0% in assay [2]; -0.644% in assay [3]; 2.45% in [4]; 7.33% in the assay on Trypanosoma cruzi; -1.24% in assay [5]. For the same molecule, the Percent Effect in assay [6] is 0.0858%; in the assay listed under Homo sapiens, -31.4%; in [7], 0%; in assay [8], 1.24%; in assay [9], -0.017%.

On to `Cc1ccc(CN2CC[C@H]3C[C@@H](c4nc(C5CC5)cs4)O[C@@H]3C2)o1`, for which the Percent Effect in assay [1] is -2.45%; in [2], 2.6%; in assay [3], 0.23%; in assay [4] it was 10%; with Trypanosoma cruzi it was 10.1%; in assay [5] it was -48.3%. Further, the Percent Effect in assay [6] is 16.3%; in the assay listed under Homo sapiens, 36.5%; in [7] it was 10.8%; in assay [8], 16.1%; in assay [9] it was -1.64%.

For `COc1ccc(OCC(=O)NC(C)c2ccccc2)c(C(=O)O)c1` (stereo unspecified), the Percent Effect was -7.92% in assay [1]; 0% in [2]; -0.906% in [3]; 3.42% in assay [4]; -4.4% with Trypanosoma cruzi; -0.744% in assay [5]. Also, the Percent Effect in assay [6] was 6.78%; in the assay listed under Homo sapiens it was -2.11%; in assay [7] it was -1.07%; in assay [8] it was -1.24%; in [9], -2.92%.
